This is an account of results in PubChem BioAssay AID686979 (National Center for Advancing Translational Sciences (NCATS), 2013).

The campaign covered roughly 420,000 compounds. About 50,000 (12%) were called active. Roughly 26% stayed inconclusive and do not appear here. Calls follow the shape of the dose curve; as a rule, active = well fitted inhibition curve with a large enough effect; inconclusive = small, poorly fitted or top-dose-only effect; inactive = flat fitted curve, though single readings scatter. What follows is part of a selection rich in actives, with near analogues and random picks from the rest.
% is scaled to controls: 0 for no effect and ±100 for the full control effect; potency is read from the fitted curve at half-maximal effect.

A short description of the experiment: qHTS for Inhibitors of human tyrosyl-DNA phosphodiesterase 1 (TDP1): qHTS in cells in presence of CPT. Also: nearly all actives have a fitted effect of over 55% in size. The conditions noted are these: chicken DT40 Tdp1-/-;hTDP1 cells + 20 nM CPT, ATP luminescence, 48 h; series mostly up to 46.2 µM; activity change, negative = growth inhibition: at the top concentration. Put shortly:
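Chicken DT40 Tdp1-/- cells complemented with human TDP1, 400 cells/well, exposed to compounds plus 20 nM camptothecin for at least 48 h at 37 C; viability read as ATP content by CellTiter-Glo luminescence.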
In the case of `Cc1ccc(CCNC(=O)CN2C(=O)CSc3ccc(S(=O)(=O)N4CCOCC4)cc32)cc1`, the “activity change, negative = growth inhibition” value was -30.8% (inactive).
On the same count and under the same terms, as for `CCN1C[C@@H]2[C@@H]3C(=O)N(C)C(=O)[C@@H]3[C@](C)(C1=O)N2C(=O)c1ccccc1`, the figure is -2.52% (inactive); as for `Cc1ccc(N(C(=O)CNC(=O)c2ccco2)C(C(=O)NC2CCCC2)c2ccncc2)cc1` (stereo unspecified), 3.72% (inactive).
Take `CCN(CC(=O)NCc1cccs1)C(=O)c1cccc(S(=O)(=O)Nc2ccccc2OC)c1`: the “activity change, negative = growth inhibition” value was -1.36% (inactive).
Same read-out and setting: as for `CC(C)CC(=O)NC(=S)NCc1ccccc1`, the figure is -12.9% (inactive).
On to `CC1(C)C=Cc2c(ccc3c2OC[C@@H](c2ccc(O)cc2O)C3)O1`, for which the Potency was 25.9 µM (active).
As to `Nn1c(SCC(=O)Nc2nccs2)nnc1-c1ccco1`, the “activity change, negative = growth inhibition” value is 7.48% (inactive).
Regarding `Cc1cc(C)c(S(=O)(=O)NN=C2c3ccccc3[C@H]3Cc4csc[n+]4[C@@H]23)c(C)c1`, the Potency is 29.1 µM (active).
In the case of `CC(=O)Nc1ccc(NC(=O)CN2C(=O)COc3ccc(S(=O)(=O)N4CCCCC4)cc32)cc1`, the “activity change, negative = growth inhibition” value was 1.6% (inactive).
Still for that read-out and setting: under `O=C(O)CC(SCC(=O)Nc1ccc(Br)cc1)C(=O)O` (stereo unspecified) stands 15% (inactive).
As to `CCN(CC)CCCNC(=O)Cn1cnc2sc(C)c(S(=O)(=O)N3CCN(c4ncccn4)CC3)c2c1=O`, the “activity change, negative = growth inhibition” value was -1.95% (inactive).
The same measure, in the same setting: as for `COc1ccc(C(=O)N(C)Cc2ccc(OC)c(OC)c2OC)cc1S(=O)(=O)N1CCOCC1`, the figure is -1.37% (inactive).
Same read-out and setting: under `CC(C)CCNC(=O)c1cccnc1Sc1ccccc1` stands 7.04% (inactive).
Same read-out and setting: as for `O=C(C1CC1)N1CCc2cc(Br)cc(S(=O)(=O)N3CCN(c4ccccc4F)CC3)c21`, the figure is -21% (inactive); as for `CCOC(=O)C(C)n1cnc2c(nnn2-c2ccc(F)cc2)c1=O` (stereo unspecified), -2.15% (inactive).
Regarding `O=C(C1CC(=O)N(C2CCCC2)C1)N1CCN(c2cccc(C(F)(F)F)c2)CC1` (stereo unspecified), the Potency is 14.6 µM (active).
Turning to `CCn1ncc(CNC(=O)C2(C)CC2(Br)Br)c1C` (stereo unspecified), the Potency entry is “inactive”.
For the compound `CCc1ccccc1NC(=O)/C(=C/c1ccccc1)c1ccccc1`, the Potency was 20.6 µM (active).
As to `CSc1ccc(CNCCN2CCOCC2)cc1`, the “activity change, negative = growth inhibition” value was -4.96% (inactive).
The same measure, in the same setting: under `Cn1nnnc1SCC(=O)NNC(=O)c1ccc(Br)cc1` stands 0.881% (inactive); under `CCn1cc(/C=C(\NC(=O)c2cc(OC)c(OC)c(OC)c2)C(=O)N2CCN(C)CC2)c2ccccc21`, -20.7% (inactive).
Same read-out and setting: as for `Cc1cc(C)cc(NC(=O)CN2C(=O)c3ccccc3C2=O)c1`, the figure is 11.3% (inactive).
In the case of `OC(COc1ccccc1)Cn1cc(Br)cn1` (stereo unspecified), the “activity change, negative = growth inhibition” value was 5.11% (inactive).
Same read-out and setting: under `Cc1ccc(C)c(NC(=O)COC(=O)Cn2c(C)csc2=O)c1` stands -13.9% (inactive); under `COc1ccc(CN2C(=O)C(CC(=O)NCc3cccc4ccccc34)CC(C(=O)N3CCOCC3)=C2C)cc1` (stereo unspecified), -12.7% (inactive).
Consider `COCCNC(=O)c1ccc(N2CCC3(CC2)OCCO3)c([N+](=O)[O-])c1`, for which the “activity change, negative = growth inhibition” value is -2.95% (inactive).
As for `O=C(NNS(=O)(=O)c1ccc(F)cc1)c1ccc([N+](=O)[O-])cc1Cl`, the “activity change, negative = growth inhibition” value is -27.5% (inactive).
Still for that read-out and setting: as for `Cc1cc2ccccc2n1CCC(=O)O`, the figure is 10.1% (inactive).
Take `Cc1ccc(C)c(NC(=O)CCC(=O)NNC(=O)c2cccs2)c1`: the “activity change, negative = growth inhibition” value was -8.35% (inactive).
Still for that read-out and setting: under `CC1CCN(C(NC(=O)c2ccco2)C(=O)c2ccccc2)CC1` (stereo unspecified) stands -18.3% (inactive); under `COc1ccc(-c2c(C#N)cnc(C)c2C)c(O)c1OC`, 19.2% (inactive).
On to `COc1ccc(CNS(=O)(=O)c2cc(-c3cc(C)no3)ccc2C(C)C)cc1`, for which the Potency was 0.92 µM (active).
On to `COc1cc(SC)ccc1C(=O)NNC(=O)C1COc2ccccc2O1` (stereo unspecified), for which the “activity change, negative = growth inhibition” value was 4.8% (inactive).
Same read-out and setting: under `O=C(CCSc1ccccc1)N1CCN(c2ccccc2F)CC1` stands -4.21% (inactive).
On the same count and under the same terms, as for `N/C(=N\OC(=O)Nc1ccccc1)c1ccno1`, the figure is -0.882% (inactive).
With `CCc1nn(CCCN2CCN(c3cccc(Cl)c3)CC2)c(=O)n1CCOc1ccccc1`, the Potency is 11.6 µM (active).
Turning to `CN(C)c1ccc(/C=C/C=C/c2ccnc3ccccc23)cc1`, the Potency was 1.78 µM (active).
Regarding `Cc1cccc(NC(=O)C2CCN(S(=O)(=O)c3c(C)noc3/C=C/c3ccco3)CC2)c1`, the Potency is 16.4 µM (active).
Consider `Cn1c(=O)n(C)c2cc(C(=O)Nc3ccc(Br)cc3)ccc21`, for which the “activity change, negative = growth inhibition” value was -17.5% (inactive).
On the same count and under the same terms, under `O=C(CSC(=S)N1CCOCC1)c1cc(Br)cc(Br)c1O` stands 4.78% (inactive); under `CCCCc1ccc(NC(=O)CN2C(=O)NC(Cc3ccccc3)C2=O)cc1` (stereo unspecified), -26.5% (inactive).
With `CCCCN(C)CCCNC(=O)c1cc(-c2cccs2)nc2ccccc12`, the Potency was 29.1 µM (active).
Consider `CCc1nn(CC(=O)Nc2cc(C)cc(C)c2)c(=O)c2cc3sccc3n12`, for which the Potency was 4.11 µM (active).
As for `CCOC(=O)c1c(NC(=O)CSc2cn(CCNC(=O)c3cccc(C(F)(F)F)c3)c3ccccc23)sc2c1CCC2`, the “activity change, negative = growth inhibition” value is -11.3% (inactive).
The same measure, in the same setting: as for `Cc1cccc(-c2noc(CCC(=O)NC3CCCC3)n2)c1`, the figure is 0.0036% (inactive); as for `Cc1cc(-c2nnc(SCC(=O)Nc3ccc(F)cc3)n2N)n[nH]1`, -11.5% (inactive).
As for `O=C(NCCN1CCOCC1)c1cccc(S(=O)(=O)Nc2ccc(F)cc2)c1`, the “activity change, negative = growth inhibition” value is -5.32% (inactive).
As to `CCOc1ccc(-c2cc3c(=O)n(CC(=O)NCc4ccc(OC)cc4)ccn3n2)cc1`, the “activity change, negative = growth inhibition” value is -8.52% (inactive).
On the same count and under the same terms, under `CCOc1cc(/C=N/O)ccc1OCc1ccccc1F` stands 2.25% (inactive); under `CCOC(=O)Cn1c(=O)n(Cc2ccc(OC)cc2)c(=O)c2cccnc21`, 19.7% (inactive).
As to `CC(C)CCNC(=O)c1[nH]c(C(F)(F)F)nc1-c1ccccc1`, the “activity change, negative = growth inhibition” value is -24.5% (inactive).
